Results on 80 molecules are retold here after PubChem BioAssay AID678 (Vanderbilt High Throughput Screening Facility, 2007).

The whole screen tested about 1,700 compounds, of which about 15 (0.9%) were called active. The list is a sample of the results. A number with no mark means an inactive call.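 How the source made its calls: active means fluorescence response below the plate's average for near-maximal glutamate wells, less 3 SD of those wells; inactive means the rest.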

The assay has as its target Metabotropic glutamate receptor 4 (Homo sapiens) (UniProt Q14833). The experiment in a line: mGluR4 calcium signal in M1 antagonist follow-up – cell-based, antagonist mode, secondary assay 1, M1 allosteric modulator project (AID 678).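 Further: raw unnormalized fluorescence span taken in the window right after glutamate addition.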 As to conditions: CHO-mGluR4 calcium flux, Fluo-4 fluorescence, glutamate EC80; at 10 µM; active compounds read low.
As to `CN(C)[C@@H]1C(=O)C(C(N)=O)=C(O)[C@@]2(O)C(=O)C3=C(O)c4c(O)ccc(Cl)c4[C@@H](O)[C@H]3C[C@@H]12`, the fluorescence response (max-min) is 238.
Next, `Cc1cccc(N2CCN(Cc3c(C)n(C)n(-c4ccccc4)c3=O)CC2)c1C`: 223.
Next, `CCC1(C)Cc2c(sc3nc4n(c(=O)c23)CCCS4)CO1` (stereo not given): 249.
Regarding `O=C(NC1=NCCS1)c1ccc(Cl)s1`, the fluorescence response (max-min) was 158.
Regarding `Cc1nc2ccccc2c2oc(C(=O)NCCCN3CCC(C)CC3)cc12`, the fluorescence response (max-min) was 185.
In the case of `O=S(=O)(CCc1nc2ccccc2o1)c1ccc(Cl)cc1`, the fluorescence response (max-min) is 249.
Turning to `CCOC(=O)C1=C(CC)Nc2ccccc2N=C1NC(=O)c1cccc(S(=O)(=O)N2CCCC2)c1`, the fluorescence response (max-min) was 148.
As for `COc1ccc(CCn2c(=N)c(C(=O)NCc3ccco3)cc3c(=O)n4cccc(C)c4nc32)cc1`, the fluorescence response (max-min) is 207.
Next, `CCC(C(=O)OCCN(CC)CC)c1ccccc1` (stereo not given): 235.
As for `O=C(c1ccco1)N1CCN=C1SCc1cccc(Cl)c1`, the fluorescence response (max-min) is 236.
In the case of `O=C1NC(Nc2nc3ccccc3s2)(C(F)(F)F)C(=O)N1C1CCCCC1` (stereo not given), the fluorescence response (max-min) was 308.
Next, `Cn1c(CCN2CCCCCC2)nc2cc(NC(=O)Nc3ccccc3)ccc21`: 225; `CCOC(=O)c1c(-c2ccc(C)cc2C)csc1NC(=O)CSc1nnnn1C`: 167; `CC(C)(C)n1nnnc1C(c1cccs1)N(Cc1cccnc1)CC1CCCO1` (stereo not given): 241.
Turning to `CCn1c(=N)n(CC(=O)c2cccc(OC)c2)c2ccccc21`, the fluorescence response (max-min) was 268.
As for `O=C(C(NS(=O)(=O)c1cccc2nsnc12)c1ccccc1)N1CCN(c2ccccn2)CC1` (stereo not given), the fluorescence response (max-min) was 228.
To `C=CCn1c(=S)[nH]c2nc3c(cc2c1=O)COC(C)(C)C3` belongs 199; to `Cc1nc2c(-c3ccc(F)cc3)c(C)nn2c(C)c1CCC(=O)N1CCN(c2ccccn2)CC1`, 245; to `CN(C)CCOC(=O)C(c1ccccc1)C1(O)CCCC1` (stereo not given), 250.
To `CCCCN(C)C(=O)c1ccc2c(c1)N(CC)C(=O)c1ccccc1S2(=O)=O` belongs 258; to `O=C(NCCCN1CCCCCC1)C1CC(=O)N(C2CCCC2)C1` (stereo not given), 241.
To `CC1CCCC(C)N1CCCNC(=O)c1cc2c(=O)n(C)c3ccccc3c2n1C` (stereo not given) belongs 236.
`CCOc1ccccc1C(=O)NCCCn1ccnc1`: the fluorescence response (max-min) was 200.
Regarding `O=S(=O)(c1ccc(OCC(O)CN2CCN(c3ccccc3Cl)CC2)cc1)N1CCOCC1` (stereo not given), the fluorescence response (max-min) is 233.
As for `COc1cccc2sc(Nc3nc(C)c(C(C)=O)s3)nc12`, the fluorescence response (max-min) was 200.
To `CCC(C)(NC(=O)c1ccccn1)C(=O)NC1CCCCC1` (stereo not given) belongs 237; to `COc1cccc(OCCOc2cccc(/C=N/n3cnnc3)c2)c1`, 210.
Next, `CCOC(=O)N1CCN(C(=O)C2CCN(c3ncnc4c3sc3cccc(F)c34)CC2)CC1`: 221; `Cc1ccccc1C(OCC(O)CN1CCCCC1CCO)c1ccccc1` (stereo not given): 188.
Turning to `N#CC(C(=O)c1ccc(S(=O)(=O)N2CCCCCC2)cc1)c1nc2ccccc2[nH]1` (stereo not given), the fluorescence response (max-min) is 182.
Next, `COc1ccc(S(=O)(=O)Nc2ccc3c(c2)OCO3)cc1Cl`: 202; `CCOC(=O)C1CCN(Cc2coc3ccc(Cl)cc3c2=O)CC1`: 219; `O=C(Cc1cccs1)N1CCCC(c2nc(-c3ccc(S(=O)(=O)N4CCCC4)cc3)no2)C1` (stereo not given): 213.
To `CCOC(=O)c1[nH]c2ccc(OC)cc2c1NC(=O)CCN1CCN(Cc2ccccc2)CC1` belongs 230; to `CCOC(=O)N1CCN(CC(=O)Nc2cc(C)nn2-c2nc3ccccc3s2)CC1`, 255.
Turning to `COc1cc(Cl)c(C)cc1NC(=O)CSc1nnc(-c2ccco2)n1CC(C)C`, the fluorescence response (max-min) is 252.
Next, `CCC(=O)c1ccc(OCC(O)CN2CCN(c3cccc(C(F)(F)F)c3)CC2)cc1` (stereo not given): 252.
In the case of `O=C(NCC(F)(F)F)Nc1nnc(C(F)(F)F)s1`, the fluorescence response (max-min) is 203.
To `CSc1nnc2c(n1)OC(c1ccsc1)N(C(C)=O)c1ccccc1-2` (stereo not given) belongs 247; to `CN1CCN(CC(=O)Nc2sc3c(c2C#N)CCC(C(C)(C)C)C3)CC1` (stereo not given), 231; to `Cc1ccc(-c2csc3nnc(SCC(=O)NCc4ccco4)n23)cc1`, 237.
Regarding `Cc1ccsc1-c1nc(CSCC(=O)NCCN2CCCC2)c(C)o1`, the fluorescence response (max-min) is 246.
To `CC1=Nn2c(nnc2-c2ccccc2)SC1` belongs 162; to `CCCCCOC(=O)NCCOC(=O)Nc1ccc(C(=O)OCC)cc1`, 170; to `CCOC(=O)N1CCN(C(=O)C2CCCN(c3ncnc4c3sc3cccc(F)c34)C2)CC1` (stereo not given), 165.
To `c1ccc(-c2cc(-c3nnc4sc(-c5ccccn5)nn34)[nH]n2)cc1` belongs 215; to `CC1(C)Cc2c(sc3nc4n(c(=N)c23)CCCCC4)CO1`, 203; to `CCN(CCCCOC(=O)c1ccc(OC)c(OC)c1)C(C)Cc1ccc(OC)cc1` (stereo not given), 254.
To `Cc1ccc(-c2noc(CCC(=O)Nc3ccccc3N3CCN(C)CC3)n2)cc1` belongs 218; to `COC(=O)c1ccc(NC(=O)CN(c2ccc(C)cc2)S(=O)(=O)c2c(C)n[nH]c2C)cc1`, 174; to `O=C(c1ccc(S(=O)(=O)N2CCOCC2)cc1)N1CCN(c2ccccc2)CC1`, 197.
As for `COc1ccc(-c2noc(CN(C)S(=O)(=O)c3ccc(C)cc3)n2)cc1`, the fluorescence response (max-min) is 259.
Next, `COc1ccc(-c2nnn(Cc3nc(N)nc(N4CCCCC4)n3)n2)cc1`: 348.
Next, `CC1(C)CN=C(N2CCN(c3ncnc4sc5c(c34)CCCC5)CC2)S1`: 244; `CC12CN(Cc3ccccc3)CC(C)(CN(Cc3ccccc3)C1)C2=NO`: 253.
To `COCCN(C(=O)CCC(=O)Nc1ccccn1)C(C(=O)NCCC(C)C)c1ccc(OC)cc1` (stereo not given) belongs 243.
Consider `O=C(CCN1C(=O)COc2ccccc21)NCCCN1CCN(c2ccc(F)cc2)CC1`, for which the fluorescence response (max-min) is 252.
To `COCCn1c(SCC(=O)Nc2cc(Cl)ccc2OC)nc2c(c1=O)SC(C)C2` (stereo not given) belongs 256; to `COc1cc(OC)c(C(=O)NC2CC(C)(C)NC(C)(C)C2)cc1OC`, 184; to `CN1CCN(c2ccc(NC(=O)COc3ccc(Cl)cc3Cl)cc2)CC1`, 245.
With `O=C(C(c1ccccc1)c1ccccc1)N1CCN(CC(O)COc2ccccc2)CC1` (stereo not given), the fluorescence response (max-min) is 172.
To `C=CCSc1nc2ccccc2[nH]1` belongs 255; to `COC(CCN(C)C)(c1ccccc1)c1ccccc1`, 257.
To `CCN1CCN(c2c(Cl)cccc2NC(=O)c2ccc(Br)o2)CC1` belongs 203; to `O=C(Nc1ccncc1)c1c(F)cccc1F`, 195.
To `CCn1c(=O)cc(OCC(=O)NCCCN2CCN(c3cccc(Cl)c3)CC2)c2ccccc21` belongs 275; to `CCOC(=O)c1c(NC(=O)CSc2nnc(CN3CCOCC3)n2C)sc2c1CCCC2`, 212; to `COC(=O)c1ccc(C2C3=C(Nc4nnnn42)c2ccccc2OC3)cc1` (stereo not given), 256.
Regarding `CCC/C(O)=C1\C(=O)CC(C)(C)CC1=Nc1ccccc1OC`, the fluorescence response (max-min) is 272.
To `CCOC(=O)Nc1ccc2c(c1)N(C(=O)CN1CCN3CCCC3C1)c1ccccc1CC2` (stereo not given) belongs 187; to `O=C(c1ccc(-n2cnnn2)cc1)N1CCN(C(c2ccccc2)c2ccccc2)CC1`, 242.
To `CCOC(=O)N1CCN(S(=O)(=O)c2cc(Br)cc3c2N(C(=O)C2CC2)CC3)CC1` belongs 246; to `Cc1cc(C)n(-c2nc(SCC(=O)N3CCCC3)c3c4c(sc3n2)CCCC4)n1`, 193; to `CCCCN(CCCC)C(=O)CCS(=O)(=O)c1ccc2c(c1)n(C)c(=O)c(=O)n2C`, 272.
On to `C=C(C)Cn1c(N2CCCC2)nc2c1c(=O)[nH]c(=O)n2C`, for which the fluorescence response (max-min) was 203.
To `Cc1c(C)c2cc3c4c(oc3c(C)c2oc1=O)CCCC4` belongs 174.
Next, `CCN1C(=O)/C(=C2\SC(N3CCCCC3)=NC2=O)c2ccccc21`: 235; `CCCCOc1ccc(C(C)(O)CCN2CCOCC2)cc1` (stereo not given): 209; `O=C(CCCN1C(=O)CSc2ncccc21)N1CCN(c2cccc(C(F)(F)F)c2)CC1`: 263.
To `COc1ccccc1OCCOc1ccc(/C=N/n2cnnc2)cc1` belongs 239.
